The record followed here is PubChem BioAssay (NCATS).

Molecules are shown by their SMILES. Results filed as inconclusive are left out. The source made the active and inactive calls. Calls come from the whole dose curve; as a rule, active = well fitted inhibition curve with a large enough effect; inconclusive = small, poorly fitted or top-dose-only effect; inactive = flat fitted curve, though single readings scatter.

Common to all, as to assay: qHTS profiling for inhibitors of Plasmodium falciparum proliferation (AID 504749); note: nearly all actives have a fitted effect of over 60% in size
Common to all, as to conditions: P. falciparum in erythrocytes, SYBR Green DNA, 72 h; series mostly up to 28.7 µM
A general note: qHTS replaces the single test concentration by a dilution series.

For test [1], the system named is DFO2036. In outline:
(§1)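 P. falciparum-infected erythrocytes (0.3% parasitemia, 2.5% hematocrit) incubated with compound 72 h at 37 C, 5% CO2. Parasite DNA detected by SYBR Green after lysis, overnight at room temperature; normalised to 0.29 uM artemisinin and DMSO.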

Test [2] deals with DIV14. A digest of the protocol: as §1
The test system of test [3] is DIV17. In outline:
as §1

For test [4], the system named is DIV30. A digest of the protocol:
as §1

The test system of test [5] is Dd2. In outline:
as §1

For test [6], the system named is ECU. In outline:
as §1

Test [7] has as its system FAB9. In outline:
as §1

For test [8], the system named is GB4. In outline:
as §1

The subject of test [9] is HB3. In outline:
as §1

Test [10] relates to ICS. In outline: as §1
Test [11] relates to JCK. A digest of the protocol: as §1
Test [12] concerns N140. A digest of the protocol: as §1
In test [13] the test system is P93_24. In outline:
as §1

Test [14] deals with P94_40. In outline:
as §1

In test [15] the test system is PAD. A digest of the protocol: as §1
For test [16], the system named is PC15. A digest of the protocol:
as §1

Test [17] relates to PC26. In outline: as §1
Test [18] relates to PC49. A digest of the protocol: as §1
Test [19] has as its system SC27B. In outline: as §1
Test [20] relates to CP335. A digest of the protocol:
as §1
Potency is the fitted concentration of half-maximal effect.

On to `COc1cc2c(c(OC)c1OC)-c1ccc(OC)c(=O)cc1[C@@H](NC(C)=O)CC2`, for which the Potency result in test [1], in test [2], in test [3], in [4], in test [5] and in [6] was “inactive” throughout. The Potency result in test [7], in test [8], in test [9], in test [10], in test [11] and in [12] was “inactive” in each case. In addition, the Potency entry in [13], in test [14], in [15], in [16], in test [17] and in test [18] was “inactive” in each case. Also, in test [19], the Potency result is “inactive”.
Turning to `CCOC(=O)Nc1ccc(NCc2ccc(F)cc2)nc1N`, the Potency in [20] is 6.01 µM (active); in test [2], 15.1 µM (active); in test [3] it was 15.1 µM (active); in test [4], 16.9 µM (active); in test [5], 12.6 µM (active); in [6], 11.2 µM (active). In addition, the Potency in test [9] is 8.91 µM (active); in test [10], 6.31 µM (active); in test [11], 14.1 µM (active); in test [12], 10 µM (active); in [15] it was 10 µM (active); in test [17], 19 µM (active). Besides, the Potency in test [19] is 10 µM (active).
Consider `NC12CC3CC(CC(C3)C1)C2`, for which the Potency entry in [1], in [2], in test [3], in test [4], in test [5] and in test [6] was “inactive” in each case. For the same compound, the Potency entry in test [7], in test [9], in test [10], in test [12], in test [13] and in [14] was “inactive” throughout. Also, the Potency entry in [15], in [17], in [18] and in [19] was “inactive” in each case.
In the case of `CC#C[C@]1(O)CC[C@H]2[C@@H]3CCC4=CC(=O)CCC4=C3[C@@H](c3ccc(N(C)C)cc3)C[C@@]21C`, the Potency in test [20] was 13.5 µM (active); in test [2], 12 µM (active); in test [3] it was 8.49 µM (active); in test [4] it was 15.1 µM (active); in test [5] it was 12.6 µM (active); in test [6], 8.91 µM (active). In addition, the Potency in test [8] was 15.1 µM (active); in [9], 12.6 µM (active); in test [10], 4.47 µM (active); in test [12], 8.91 µM (active); in test [13] it was 11.2 µM (active); in test [15], 10 µM (active). Further, the results for the Potency in [16], in test [17] and in test [19] were 12.6 µM (active), 13.5 µM (active) and 7.94 µM (active), respectively.
`CC(COc1ccccc1)N(CCCl)Cc1ccccc1` (stereo not drawn): the Potency result in [1], in [7], in test [9], in test [11], in test [15] and in test [16] was “inactive” throughout. In addition, the Potency result in test [18] is “inactive”. Besides, the figures for the Potency in test [3] and in test [10] were 6.01 µM (active) and 11.2 µM (active), respectively.
Consider `CN1CCC(=C2c3ccccc3C=Cc3ccccc32)CC1`, for which the Potency result in test [1], in test [4], in [6], in test [7], in [9] and in test [11] was “inactive” in each case. The Potency entry in test [12], in test [13], in test [14], in test [15], in test [16] and in [17] was “inactive” each time. The Potency result in test [18] and in test [19] was “inactive” throughout.
For `CN(C)CCC=C1c2ccccc2C=Cc2ccccc21`, the Potency result in [1], in test [6], in test [7], in test [9] and in test [12] was “inactive” each time. For the same compound, the Potency in test [2] was 2.39 µM (active); in test [3] it was 3.79 µM (active); in test [10], 8.91 µM (active).
For the compound `O=c1c(O)c(-c2ccc(O)c(O)c2)oc2cc(O)cc(O)c12`, the Potency in test [2] is 15.1 µM (active); in test [8], 12 µM (active); in test [10] it was 7.94 µM (active); in test [15] it was 1.78 µM (active). In addition, the Potency result in test [6], in [11], in [12] and in test [18] was “inactive” in each case.
On to `CC1(CN2CCC(n3c(=O)[nH]c4ccccc43)CC2)OCc2ccccc2-n2cccc21` (stereo not drawn), for which the Potency in test [2] was 9.53 µM (active); in test [3], 13.5 µM (active); in [4] it was 13.5 µM (active); in test [5], 11.2 µM (active); in [6], 10 µM (active); in test [10], 3.98 µM (active). Also, the Potency was 12.6 µM (active) in test [12]; 11.2 µM (active) in test [13]; 10 µM (active) in [14]; 8.91 µM (active) in test [15]; 7.94 µM (active) in test [16]; 12 µM (active) in [17]. In addition, the Potency in [19] is 10 µM (active). Further, the Potency result in [7], in test [11] and in [18] was “inactive” in each case.
Take `O=c1[nH]cc(F)c(=O)[nH]1`: the Potency result in test [1], in [7], in test [11] and in [18] was “inactive” each time. The Potency in test [8] is 12 µM (active).
`Nc1c2c(nc3ccccc13)CCCC2`: the Potency in test [3] is 6.75 µM (active); in test [16], 12.6 µM (active). In addition, the Potency result in [4], in test [5], in [6], in test [7], in test [11] and in test [18] was “inactive” throughout. Moreover, the Potency result in test [19] is “inactive”.
On to `Clc1ccc(C(c2ccccc2Cl)C(Cl)Cl)cc1` (stereo not drawn), for which the Potency result in test [1], in test [5], in [6], in test [7], in [9] and in test [11] was “inactive” throughout. The Potency result in [12], in test [13], in test [14], in test [15], in test [16] and in test [18] was “inactive” throughout. The Potency result in test [19] was “inactive”.
Regarding `CC(C)NCC(O)c1ccc(O)c(O)c1` (stereo not drawn), the Potency result in test [20], in test [1], in [3], in test [4], in test [5] and in [6] was “inactive” in each case. The Potency result in test [7], in test [9], in [10], in test [11], in [12] and in test [13] was “inactive” in each case. In addition, the Potency entry in test [14], in test [15], in [16], in [18] and in test [19] was “inactive” in each case.
With `CN(C)C(=N)N=C(N)N`, the Potency entry in test [20], in test [1], in [5], in [6], in test [7] and in [9] was “inactive” throughout. Also, the Potency result in [10], in test [11], in test [12], in test [13], in test [14] and in test [15] was “inactive” each time. In addition, the Potency entry in test [16], in test [18] and in [19] was “inactive” each time.
`O=C(c1ccc(OCCN2CCCCC2)cc1)c1c(-c2ccc(O)cc2)sc2cc(O)ccc12`: the Potency in test [20] was 6.75 µM (active); in [2], 12 µM (active); in [3], 15.1 µM (active); in test [5], 14.1 µM (active); in [8], 8.49 µM (active); in test [9], 7.08 µM (active). Moreover, the Potency in test [10] was 2 µM (active); in test [12], 11.2 µM (active); in test [13] it was 8.91 µM (active); in test [14] it was 7.94 µM (active); in [19] it was 8.91 µM (active).
On to `COc1ccccc1OCCNCC(O)COc1cccc2[nH]c3ccccc3c12` (stereo not drawn), for which the Potency in test [1] is 14.1 µM (active); in test [2], 13.5 µM (active); in test [6], 10 µM (active); in test [10] it was 7.08 µM (active); in test [12] it was 12.6 µM (active); in test [14], 10 µM (active). For the same compound, in test [19], the Potency was 12.6 µM (active). Besides, the Potency entry in test [7] and in test [9] was “inactive” each time.
With `CCCCc1oc2ccccc2c1C(=O)c1cc(I)c(OCCN(CC)CC)c(I)c1`, the Potency is 9.53 µM (active) in test [20]; 7.57 µM (active) in test [2]; 13.5 µM (active) in [3]; 8.49 µM (active) in [4]; 11.2 µM (active) in test [5]; 8.91 µM (active) in test [6]. The Potency in [8] was 9.53 µM (active); in test [9], 11.2 µM (active); in [10] it was 3.55 µM (active); in test [12], 5.01 µM (active); in test [13], 3.55 µM (active); in test [14], 3.55 µM (active). Besides, the Potency in [15] is 6.31 µM (active); in test [16], 11.2 µM (active); in [17], 9.53 µM (active); in test [19], 10 µM (active).
For the compound `CNCCCC12CCC(c3ccccc31)c1ccccc12`, the Potency result in test [20], in test [1], in test [6], in test [7], in test [9] and in test [11] was “inactive” each time. The Potency result in test [12], in test [15], in test [18] and in [19] was “inactive” throughout. Besides, the Potency in test [3] is 10.7 µM (active); in test [8], 8.49 µM (active).
Consider `NC(=O)OCC(COC(N)=O)c1ccccc1`, for which the Potency result in [1], in [2], in [3], in [4], in [5] and in [6] was “inactive” throughout. Besides, the Potency entry in test [7], in test [8], in [9], in test [10], in [11] and in test [12] was “inactive” throughout. For the same compound, the Potency result in [13], in [14], in test [15], in test [16], in test [17] and in test [18] was “inactive” throughout. Also, the Potency result in test [19] is “inactive”.
For `Clc1ccc2c(c1)C(N1CCNCC1)=Nc1ccccc1O2`, the Potency result in [4], in test [7], in test [11], in test [17] and in [18] was “inactive” throughout.
In the case of `CN(C)CCCN1c2ccccc2CCc2ccc(Cl)cc21`, the Potency result in test [1], in test [7], in test [9], in [11] and in test [19] was “inactive” in each case. Further, the Potency was 1.51 µM (active) in test [2], 3.38 µM (active) in test [3], 8.49 µM (active) in test [8] and 10 µM (active) in test [10].
